From PubChem
GPR151 ag = activators of human GPR151; Q8TDV0; PathHunter beta-arrestin GPR151 cells, luminescence; activation, % at 11.2 µM; 1% of 650,000 active; AID 1508602; in the data active = activation above about 4.9%;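 note: 0% = median of compound wells and 100% = cells with positive control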
TEAD-YAP block = TEAD-YAP interaction inhibition | HEK-TIYL cells, TEAD-Gal4/YAP UAS-luciferase luminescence | inhibition, % at 9.12 µM | 1.4% of 640,000 active | AID 1259422; in the data active = inhibition above about 32%;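 note: 0% = median of test compound wells and 100% = reference inhibitor wells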
FBW7 activator = human FBW7 E3 ligase activation, primary screen; Q969H0; AlphaScreen FBW7–phospho-cyclin E peptide binding, activator screen; normalized activity (activation), % at 26.1 µM; 0.13% of 650,000 active; AID 1259310; in the data active = normalized activity above about 1.9%;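 note: purified mutant Fbw7 with reduced substrate affinity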
MITF inh = human MITF inhibition, primary screen; inhibition, % at 2.6 µM; 0.91% of 650,000 active; O75030; AlphaScreen MITF homodimerization, bead proximity signal; in the data active = inhibition above about 50%;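 note: 0% = vehicle wells with protein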
Target sequence (O75030 whole entry, looked up): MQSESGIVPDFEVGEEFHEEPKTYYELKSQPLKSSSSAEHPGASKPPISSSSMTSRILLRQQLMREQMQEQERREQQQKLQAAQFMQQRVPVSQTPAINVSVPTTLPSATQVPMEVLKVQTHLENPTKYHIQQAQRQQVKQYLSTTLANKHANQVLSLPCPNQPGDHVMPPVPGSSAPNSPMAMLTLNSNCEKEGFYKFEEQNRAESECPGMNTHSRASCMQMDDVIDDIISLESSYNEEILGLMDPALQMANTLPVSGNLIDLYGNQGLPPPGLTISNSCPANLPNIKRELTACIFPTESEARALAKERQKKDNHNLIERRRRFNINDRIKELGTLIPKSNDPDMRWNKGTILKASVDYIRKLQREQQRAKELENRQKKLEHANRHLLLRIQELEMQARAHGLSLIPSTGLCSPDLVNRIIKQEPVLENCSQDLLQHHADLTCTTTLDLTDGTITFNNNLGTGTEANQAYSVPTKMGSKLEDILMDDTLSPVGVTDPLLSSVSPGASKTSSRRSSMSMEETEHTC
MITF inh conf = confirmation of human MITF inhibitors. AlphaScreen MITF homodimerization, biotin/His-MITF beads. shares compounds with MITF inh. AID 1259372. 16% of 4,700 active. inhibition, % at 2.6 µM;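 active = inhibition above a cutoff derived from the DMSO control wells, cut at about 28% in these data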;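 note: 0% = MITF dimer wells with DMSO only; inhibitors lower the bead chemiluminescence by keeping MITF from dimerizing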
AlphaScreen DR = optically interferes with AlphaScreen signal in dose response. 6% of 480 active. shares compounds with MITF inh. IC50, µM. AlphaScreen optical interference counterscreen, cell-free. AID 1259373; call rule not given here
AlphaScreen intf2 = AlphaScreen optical interference, counter-screen | shares compounds with MITF inh | LysRS AlphaScreen counterscreen, signal interference, triplicate | inhibition, % at 2.6 µM | 7.6% of 4,700 active | AID 1259376;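 active = inhibition above a cutoff derived from the DMSO control wells, cut at about 30% in these data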
* marks the source's active call; other numbers are inactive results; · = no result given; ! = a repeat was not active. Hits are enriched below; roughly 3.5% of the tested compounds scored in any of these assays.

SMILES | GPR151 ag | TEAD-YAP block | FBW7 activator | MITF inh | MITF inh conf | AlphaScreen intf2 | others
CSc1cccc(C(=O)N(CCn2cccn2)c2nc3c(C)cc(C)cc3s2)c1 | 0 | -7 | 0 | 95* | -14 | -5
CC12C=CC(CO)(O1)C1C(=O)N(c3ccc([N+](=O)[O-])cc3)C(=O)C12 (stereo not given) | 0 | -11 | 0 | -3 | · | ·
Clc1ccc(N2CCN(Cc3ccc(Br)o3)CC2)cc1 | 1 | 2 | 0 | 58* | 4 | -1
O=[N+]([O-])c1ccccc1CN1CCN(CC2CC=CCC2)CC1 (stereo not given) | 0 | -13 | 0 | 66* | -5 | 3
CCC(C)C(=O)Nc1ccccc1C(N)=O (stereo not given) | 2 | 10 | 0 | 0 | · | ·
COc1cc(CN(C)CCN(C)C)cc(OC)c1 | -1 | -3 | 0 | 64* | 1 | -1
COC(=O)N/N=C/c1ccc(-c2cccc(C(=O)O)c2)o1 | -2 | -11 | 0 | 9 | · | ·
COc1cccc(-c2nc(C3CCN(C(C)=O)CC3)n3ccc(Cl)cc23)c1 | 0 | 2 | 0 | 77* | 7 | 13
O=[N+]([O-])c1cccc(CN2CCN(C3CCN(Cc4ccccc4)CC3)CC2)c1 | 1 | 4 | 0 | 46 | · | ·
CCC(=O)Nc1sc2c(c1C(N)=O)CCCC2 | 1 | 11 | 0 | -10 | · | ·
COc1cc(CN2CCCN(C)CC2)cc2c1OCO2 | 1 | 12 | 1 | 39 | · | ·
O=[N+]([O-])c1ccccc1CN1CCN(CCO)CC1 | 1 | 3 | 0 | 77* | -3 | 2
Cc1ccc(/C=C2\SC(=S)N(CCCC(=O)N3CCOCC3)C2=O)cc1 | -1 | 7 | 0 | 14 | · | ·
CN(CCc1ccccn1)Cc1ccccc1F | 0 | -1 | 0 | 79* | 2 | 19
N#CCCN(C(=O)COC(=O)c1ccc(Cl)cc1N)c1ccccc1 | 1 | -1 | 0 | -4 | · | ·
Nc1ncc(CN2CCc3ccc(NC(=O)C4(c5ccccc5)CC4)cc3C2)cn1 | -2 | 3 | 0 | 9 | · | ·
COc1cccc(C(=O)NNC(=O)C(=O)NCCO)c1 | 1 | 5 | 1 | 61* | -6 | 3
Cc1ccc2[nH]c(=O)c(=O)[nH]c2c1 | 2 | 11 | 0 | 82* | 53* | -2 | AlphaScreen DR=>12
O=C(Nc1ccc(S(=O)(=O)N2CCOCC2)cc1)c1ccc2nc(-c3ccccc3)c(-c3ccccc3)nc2c1 | -1 | 9 | 0 | 2 | · | ·
NCCNCCOCCOc1cccc(Cl)c1Cl | -1 | 1 | 0 | 51* | 10 | 22
C=C(C)CSc1nnc2n(-c3ccccc3C)c(=O)c3c4c(sc3n12)CCCC4 | 0 | 5 | 0 | 70* | -3 | -3
O=C(COc1ccc(Cl)cc1)NC(=O)NCc1ccco1 | -1 | 8 | 0 | -17 | · | ·
O=C(c1ccccc1F)N1CCN(S(=O)(=O)c2ccc(F)cc2)CC1 | 0 | 4 | 0 | 63* | 0 | 12
Cc1nc2nc(-c3cccs3)cn2nc1C | -5 | -23 | 0 | 6 | · | ·
O=C1c2ccccc2C(=O)N1OS(=O)(=O)c1ccccc1 | 0 | -6 | 0 | -2 | · | ·
SMILES | GPR151 ag | TEAD-YAP block | FBW7 activator | MITF inh | MITF inh conf | AlphaScreen intf2 | others
Cc1cc(C)c2c(c1)-c1c(ssc1=S)C(C)(C)N2C(=O)CSc1ncn[nH]1 | 1 | -7 | 0 | 0 | · | ·
c1ccc(N2CCN(C3CCN(Cc4ccccn4)CC3)CC2)cc1 | 1 | -3 | 0 | 54* | 4 | 7
O=[N+]([O-])c1ccccc1CN1CCN(S(=O)(=O)Cc2ccccc2)CC1 | 1 | 12 | 1 | 70* | 12 | 18
O=C1C2C3c4ccccc4C(c4ccccc43)C2C(=O)N1c1ccccc1Br (stereo not given) | 0 | 5 | 0 | 5 | · | ·
Cc1cc(C)n2nc(N)c(N)c2n1 | 0 | -13 | 0 | 62* | 29* | 1 | AlphaScreen DR=>12
COc1cccc(C(=O)NC(=S)N2CCN(c3ccc([N+](=O)[O-])cc3)CC2)c1 | 0 | 2 | 0 | 72* | 5 | 33*
O=C(NCCCNCCCNC(=O)c1ccc(/C=N/O)nc1)c1ccc(/C=N/O)nc1 | 1 | -3 | -1 | 69* | 49* | 100*
CCCCC[C@@H](O)/C=C/[C@H]1C(=O)C[C@H](O)[C@@H]1C/C=C\CCCC(=O)O | 5 | · | · | 0 | · | ·
CCCCC[C@H](O)/C=C/[C@H]1[C@H](O)CC(=O)[C@@H]1C/C=C\CCCC(=O)NCCO | 1 | · | · | 3 | · | ·
CCN1CCN(CCCOc2ccc(Cl)cc2Br)CC1 | 2 | -15 | 0 | 68* | 14 | 20
O=C(c1ccc(F)cc1)N1CCN(Cc2ccc(F)cc2)CC1 | -2 | 5 | 0 | 52* | -4 | 1
COc1cc(-c2nc3sc4c(c3c(=O)[nH]2)CCCC4)ccc1OC(=O)c1ccc(F)cc1 | 0 | 3 | 0 | 75* | -2 | -5
Cc1cc(OCCCCN2CCN(C)CC2)ccc1[N+](=O)[O-] | -1 | -7 | 0 | 56* | 7 | 3
Cn1cc(-c2cc(Nc3ccc4nccnc4c3)ncc2Cl)cn1 | -1 | -15 | 1 | 21 | · | ·
COc1ccc(C(=O)/C=C(\C)NNC(=O)c2cccc(C)c2)cc1 | -2 | -13 | 0 | -80 | · | ·
CCN1CCN(C(c2ccc3ncccc3c2)c2nnnn2C2CCCC2)CC1 (stereo not given) | 2 | -8 | 0 | -10 | · | ·
CCCCC[C@H](O)/C=C/[C@H]1C(=O)C[C@H](O)[C@@H]1CCCCCCCO | 0 | · | · | 4 | · | ·
CC(=O)N(/N=C1\Sc2ccccc2C1=O)c1cccc(C)c1 | -1 | -42 | 0 | 0 | · | ·
c1coc(CN2CCN(Cc3cccc4ccccc34)CC2)c1 | -2 | -17 | 0 | 76* | 15 | 16
CCOC(=O)C1=C(C)N=c2s/c(=C/c3ccc(Cl)cc3Cl)c(=O)n2C1c1ccc(C)cc1 (stereo not given) | 1 | 4 | 0 | 63* | -11 | -11
O=C(Cc1csc(-c2ccccc2)n1)N1CCC[C@@H]2CN(Cc3ccsc3)CC[C@H]21 | 2 | -3 | 0 | 19 | · | ·
COc1ccc(N=C(C)C2=C(O)c3ccccc3C2=O)c(OC)c1 | 2 | -17 | 0 | -6 | · | ·
COc1ccc(CCNc2cc(Nc3cnccn3)ncn2)cc1 | -1 | 3 | 0 | 12 | · | ·
O=C(CSc1ccc(F)cc1)Nc1ccc(N2CCCN(C(=O)C3CC3)CC2)cc1 | 0 | -3 | 0 | 7 | · | ·
CCOC(=O)C1=C(C)N=c2s/c(=C\c3cn(-c4ccccc4)nc3-c3ccc(OC)cc3)c(=O)n2C1c1ccc(OC(C)=O)cc1 (stereo not given) | 0 | 14 | 0 | -3 | · | ·
OCCN(Cc1ccccc1)Cc1ccc(C(F)(F)F)cc1 | 3 | 1 | 0 | 52* | -3 | 0
Cn1c(Nc2nc(Nc3ccc4c(c3)OCO4)c3ncn(-c4ccccc4)c3n2)nc2ccccc21 | -1 | -8 | 0 | 8 | · | ·
